Compound activity from PubChem.
DT40 TDP1 no CPT: qHTS for Inhibitors of human tyrosyl-DNA phosphodiesterase 1 (TDP1): qHTS in cells in absence of CPT; DT40 Tdp1-/- hTDP1 cells, no CPT, ATP luminescence, 48 h; Potency, µM (series often up to 46.2 µM), for inactives: at the highest dose activity change, negative = growth inhibition, actives largely listed as inhibitors; 420,000 tested, 15% active; note: potency is the fitted concentration of half-maximal effect; nearly all actives have a fitted effect of over 55% in size
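Chicken DT40 Tdp1-/- cells complemented with human TDP1, screened without camptothecin (DMSO vehicle only), 400 cells/well. Compounds pin-transferred, cells incubated at 37 °C for at least 48 hr. Growth read as ATP-dependent luminescence (CellTiter-Glo, 30 min at RT).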
ELG1 repair inh: ELG1-dependent DNA repair inhibition; HEK293T ELG1-luciferase reporter, luminescence, 16 h; DNA damage induced by 5-fluorouridine; Potency, µM (highest dose often 46.1 µM), for the others: at the top dose activity change, negative = inhibition, hits mostly inhibitors; 330,000 tested, 2.3% active; AID 504467; note: potency is the fitted concentration of half-maximal effect; nearly all actives have a fitted effect of over 55% in size
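Luminescence from the luciferase reporter, measured 30 min after ONE-Glo reagent at room temperature, was the read-out. Beforehand, 2,000 cells per well were exposed for 16 hr at 37 °C to 5-fluorouridine together with compound or vehicle.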
IL-1B inflam inh: blocks inflammasome-driven IL-1 beta release; activity change, % at 57.5 µM; 360,000 tested, 4.7% active; THP-1 LPS/ATP IL-1B secretion, AlphaLISA, 16 h; active compounds read low; in the data active = activity change below about -50%; inconclusive = mostly about -30% to -49%
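Secreted IL-1B measured by AlphaLISA bead assay after 16 h compound exposure of THP-1 cells; compounds (final up to 57.5 uM) added 1 h before LPS (250 ng/mL) and ATP (1.25 mM) stimulation; lower signal means less secretion.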
Giardia killer: Giardia lamblia killing; Giardia lamblia trophozoite viability; 340,000 tested, 0.15% active; activity change, % at 7.66 µM, hits read low; in the data active = activity change below about -80%; inconclusive = between about -30% and that limit;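 note: parasites exposed to compound for two days anaerobically before the ATP read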
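Trophozoite viability was measured as ATP-dependent luminescence, read 15-30 min after reagent addition. Before that, parasites at 100 cells/well were exposed to compounds for 48 h, anaerobically, at 37 deg C.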
TDP1 inh: blocks human tyrosyl-DNA phosphodiesterase 1 | Q9NUW8 | recombinant TDP1, AlphaScreen DNA substrate cleavage | Potency, µM (doses to about 130 µM), for the others: at the top dose activity change, negative = inhibition, actives largely listed as inhibitors | 350,000 tested, 0.28% active; note: potency is the fitted concentration of half-maximal effect; nearly all actives have a fitted effect of over 40% in size
Target sequence (Q9NUW8 whole entry, looked up): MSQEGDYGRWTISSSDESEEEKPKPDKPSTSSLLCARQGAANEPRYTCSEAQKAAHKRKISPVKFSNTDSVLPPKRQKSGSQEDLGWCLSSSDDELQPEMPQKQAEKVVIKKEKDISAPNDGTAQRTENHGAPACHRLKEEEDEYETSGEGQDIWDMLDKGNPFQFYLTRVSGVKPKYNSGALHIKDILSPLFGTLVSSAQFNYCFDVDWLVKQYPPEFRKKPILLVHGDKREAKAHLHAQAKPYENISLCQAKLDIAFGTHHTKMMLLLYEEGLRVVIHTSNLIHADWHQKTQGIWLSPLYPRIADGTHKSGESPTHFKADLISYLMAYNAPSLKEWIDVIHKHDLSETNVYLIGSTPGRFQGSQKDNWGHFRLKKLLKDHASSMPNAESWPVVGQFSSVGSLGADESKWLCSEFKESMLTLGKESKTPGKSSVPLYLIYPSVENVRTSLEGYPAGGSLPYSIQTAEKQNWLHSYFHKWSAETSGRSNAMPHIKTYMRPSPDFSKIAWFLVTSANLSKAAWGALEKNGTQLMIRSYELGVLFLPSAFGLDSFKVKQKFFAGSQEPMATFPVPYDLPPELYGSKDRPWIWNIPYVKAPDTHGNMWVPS
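Tdp1 1 nM final; 15 min RT w/ cpd; substrate 15 nM, 5 min; beads 10 ug/ml, 10 min; AlphaScreen read. Neg ctrl: no enzyme.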
TDP1 cell CPT: growth inhibition of DT40 Tdp1-/-;hTDP1 cells with camptothecin (screen for TDP1 inhibitors). chicken DT40 Tdp1-/-;hTDP1 cells + 20 nM CPT, ATP luminescence, 48 h. Potency, µM (highest dose often 46.2 µM), inactives show top-dose activity change, negative = growth inhibition, most hits filed as inhibitors. 420,000 tested, 12% active. AID 686979; note: potency is the fitted concentration of half-maximal effect; nearly all actives have a fitted effect of over 55% in size
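Chicken DT40 Tdp1-/- cells complemented with human TDP1, 400 cells/well, exposed to compounds plus 20 nM camptothecin for at least 48 h at 37 C; viability read as ATP content by CellTiter-Glo luminescence.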
Numbers without * were called inactive; ? = inconclusive; nt = no result shown; [ ] = dose if it differs, or a comment. Most compounds without a hit are left out; they make up all but 19% or so of the library. Unless noted, calls come from the whole dose curve; as a rule, active = well fitted curve in the direction sought with a large enough effect; inconclusive = small, poorly fitted or top-dose-only effect, or another doubt; inactive = no such curve, though single readings can be large; an effect the other way counts as inactive or inconclusive. % is set by controls: 0 for no effect and ±100 for the full control effect.

SMILES | DT40 TDP1 no CPT | ELG1 repair inh | IL-1B inflam inh | Giardia killer | TDP1 inh | TDP1 cell CPT
COc1ccc(OC)c(NC(=O)c2cn(CC(C)C)c(=O)c3cc(OC)c(OC)cc23)c1 | ? | nt | nt | nt | 3% | ?
O=C(CSc1ncnc2scc(-c3ccccc3)c12)N1CCN(c2ccccc2F)CC1 | 18µM* | ? | -1 | 0 | 4% | ?
CC(C)Oc1ccc(C(=O)NC2CCN(Cc3ccccc3)CC2)cc1 | ? | ? | -84* | 23 | nt | -33%
CC1CCN(C(=S)c2cn(Cc3ccccc3F)c3ccccc23)CC1 | ? | -1% | -9 | 8 | 8% | ?
COc1ccc(O)c(C(=O)c2cnc3nc4ccccc4n3c2)c1 | 21µM* | ? | 3 | 23 | 3% | 15µM*
Cc1cc(OCC(=O)N(C)C2CCCCC2)cc(C)c1Cl | 21µM* | 5% | 0 | -24 | 3% | ?
COc1ccc(OC)c(-c2csc(NC(=O)CSCc3c(C)noc3C)n2)c1 | ? | ? | -5 | -3 | nt | ?
Cc1ccc(-n2c(O)c(C=Nc3cc(C)on3)c3ccccc3c2=O)c(C)c1 | 4.6µM* | ? | -15 | 22 | 5% | 1.6µM*
O=C(c1nn2c(C(F)(F)F)cc(-c3cccs3)nc2c1Cl)N1CCCc2ccccc21 | 12µM* | ? | -1 | 1 | 2% | 16µM*
CN(CC(=O)Nc1ccccc1Cl)C(=O)CSc1nncn1C | 7% | ? | 6 | -23 | 2%[0.505 µM] | -9%
CC1=C/C(=C\c2ccc3c(c2)OCO3)C(=O)S1 | 4% | -15% | -10 | -16 | 6% | -1%
CN(CCCNC(=O)c1ccc(/C=N/O)nc1)CCCN(C)Cc1ccccc1 | 23µM* | -10% | -12 | -7 | 6% | ?
CCOC(=O)c1sc(NC(=O)c2ccccc2OCC)nc1C | ? | 5% | 18 | 23 | -3% | 21µM*
CC1=CC(=O)C2=C(C)C[C@H](OC(=O)Cc3ccccc3)C3[C@H](OC(=O)[C@H]3C)C12 (stereo not given in full) | ? | nt | nt | nt | 8% | ?
COc1ccc(Br)cc1C(=O)Nc1ccccc1-c1ccccc1 | 29µM* | -3% | 42 | -6 | -7% | ?
FC(F)(F)c1cc(-c2ccc(Cl)cc2)nc(NCc2cccnc2)n1 | ? | 21µM* | 0 | -22 | 3% | ?
CCc1noc(C)c1C(=O)Nc1nc(-c2cc(OC)ccc2OC)cs1 | 21µM* | 16µM* | -11 | 7 | -9% | ?
Cc1ccc(-n2nc(C)c3nc(CCC(=O)Nc4ccc(F)cc4)c(=O)n(C)c32)cc1 | -1% | nt | nt | nt | -1% | -2%
CCOc1ccccc1CNC(=O)Cn1cc2c(n1)-c1c(oc(C(=O)N3CCCC3)c1C)CC2 | 13µM* | nt | nt | nt | 8% | 13µM*
CCOc1ccc(N(CC(=O)N2CCCCC2)S(=O)(=O)c2ccc(Cl)cc2)cc1 | -29% | -2% | -7 | 23 | 5% | -18%
Cc1cc(C)cc(N2C(=O)CCSC23C(=O)N(Cc2ccccc2)c2ccccc23)c1 (stereo not given) | 5.8µM* | nt | nt | nt | -2% | 5.8µM*
COCCCNC(=O)c1cn(-c2cccc(OC)c2)c(=O)c2ccccc12 | 2% | -25% | -4 | 25 | nt | -2%
Cc1ccc(-c2nnc(CCC(=O)N(C)Cc3nccs3)o2)s1 | 21µM* | 6% | -8 | -17 | 3% | 4%
Cc1ccc(-c2nnc(Cc3ccc(Cl)cc3)o2)cc1 | ? | ? | 0 | 9 | -8% | -18%
O=C(Nc1cccc(C(F)(F)F)c1)N1CCN(C(=O)Nc2cccc(C(F)(F)F)c2)CC1 | -9% | -3% | 39 | 15 | -2% | -10%
SMILES | DT40 TDP1 no CPT | ELG1 repair inh | IL-1B inflam inh | Giardia killer | TDP1 inh | TDP1 cell CPT
O=C(c1cnc(N2CCN(c3ncccn3)CC2)c2ccccc12)N1CCN(c2ncccn2)CC1 | 15µM* | ? | -54* | -1 | 0% | 15µM*
COc1ccccc1NC(=O)NC1(C(=O)N2CCC(O)CC2)CCCCC1 | -12% | 2% | 10 | -17 | -2% | 5%
Cc1nc(-c2ccc(S(=O)(=O)Nc3ccc(C#N)cc3)cc2)co1 | ? | nt | nt | nt | 2% | -16%
Cc1cc(C)n(CCc2nc(-c3ccco3)cs2)n1 | 13µM* | ? | 25 | 5 | nt | 11µM*
CC1CCN(CC(=O)Nc2ccc(C(=O)N3CCCCC3)cc2)CC1 | ? | 6% | -8 | -10 | 4% | -23%
CCCCN(C)C(=O)Cn1c(=O)oc2cc(S(=O)(=O)N3CC(C)CC(C)C3)ccc21 (stereo not given) | ? | ? | 13 | 13 | 6% | ?
COc1ccccc1NC(=O)Cn1nc(-c2ccncc2)nc1SCC(=O)NC1CCCC1 | 15µM* | 3% | 17 | 2 | -8% | 13µM*
CCCCNC(=O)[C@@](CC)(ONc1ccccc1C(F)(F)F)c1cccc2ccccc12 | ? | -2% | ? | -14 | 2% | 15µM*
CCOC(=O)c1ccc(S(=O)(=O)N2CCN(C(=O)c3cccc(S(=O)(=O)N4CC(C)OC(C)C4)c3)CC2)cc1 (stereo not given) | 9.2µM* | nt | -20 | 0 | nt | 16µM*
COc1ccc(CNC(=O)c2ccc(CS(=O)(=O)c3ccc(C)cc3)o2)cc1 | ? | 1% | 6 | -6 | 2% | -22%
CC(CCc1ccccc1)NC(=O)COC(=O)c1ccc([N+](=O)[O-])cc1 (stereo not given) | 10% | ? | 29 | -28 | nt | 9%
